This is an account of results in PubChem BioAssay (EPA / NIEHS).

Experiment [1] can be described thus: ATG_TGFb_CIS: Attagene CIS-FACTORIAL HepG2 Assay for human Transforming Growth Factor (TGF) (AID 2282967). To be noted: HepG2 Attagene CIS TGFb reporter, mRNA transcription; actives raise or lower the signal. The method, boiled down:
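Transcript-level reporter readout: HepG2 transfectants, 24 h exposure, RNA to cDNA, reporter-specific PCR, fluorescent primer extension, capillary sizing against ROX standards. Gain- or loss-of-signal relative to DMSO.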

For experiment [2], the target named is X-box-binding protein 1 (Homo sapiens) (UniProt P17861). The experiment can be described thus: ATG_Xbp1_CIS: Attagene CIS-FACTORIAL HepG2 Assay for human X-box Binding Protein 1 (XBP1) (AID 2282972). To be noted: HepG2 XBP1 cis-element reporter, Attagene multiplex; actives raise or lower the signal. The method, boiled down: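 Fluorescence-labelled cDNA fragments from reporter transcripts, separated by capillary electrophoresis, give the signal. Source: HepG2 cells transfected with promoter-driven reporter units, harvested 24 h post-dose. DMSO served as reference for bidirectional curve fitting.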
Sequence of X-box-binding protein 1 (Homo sapiens) (P17861 whole entry, looked up, the tested form may be a part): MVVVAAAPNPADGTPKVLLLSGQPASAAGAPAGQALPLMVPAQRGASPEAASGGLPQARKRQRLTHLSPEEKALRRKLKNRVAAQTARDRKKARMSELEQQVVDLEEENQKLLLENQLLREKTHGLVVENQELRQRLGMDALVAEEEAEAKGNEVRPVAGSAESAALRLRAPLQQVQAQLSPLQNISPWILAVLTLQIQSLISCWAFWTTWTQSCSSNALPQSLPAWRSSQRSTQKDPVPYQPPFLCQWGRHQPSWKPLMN

A short description of experiment [3]: ATG_M_19_TRANS: Attagene TRANS-FACTORIAL HepG2 Assay for M19 Transcription Factor (Internal Marker) (AID 2282974; active means hit-call score of the fitted dose curve at least 0.9, where 1 is the maximum). The note with it: HepG2 Attagene TRANS-FACTORIAL M19 internal marker reporter. The method, boiled down: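 Cells: human HepG2, transiently transfected with multiplexed reporter transcription units. Exposure: 24 h. Detection: RT-PCR of reporter mRNA with capillary electrophoresis. Analysis: gain-of-signal vs DMSO.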

Experiment [4] addresses Oxysterols receptor LXR-alpha (Homo sapiens) (UniProt Q13133). As to the kind of experiment: ATG_LXRa_TRANS: Attagene TRANS-FACTORIAL HepG2 Assay for human Liver X Receptor alpha (LXRa) (AID 2282980; active means hit-call score of the fitted dose curve at least 0.9, where 1 is the maximum). To be noted: HepG2 Attagene TRANS reporter, LXRa transactivation. The method, boiled down: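 Read-out: reporter transcript levels by RT-PCR plus capillary electrophoresis, fluorescence intensity. Transiently transfected HepG2, exogenous NR-GAL4 chimera, GAL4-UAS reporters; 24 h compound exposure. Activity = increase over DMSO negative control.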

Experiment [5] deals with Hepatocyte nuclear factor 4-alpha (Homo sapiens) (UniProt P41235). The experiment can be described thus: ATG_HNF4a_TRANS: Attagene TRANS-FACTORIAL HepG2 Assay for human Hepatocyte Nuclear Factor 4 alpha (HNF4a) (AID 2282982; active means hit-call score of the fitted dose curve at least 0.9, where 1 is the maximum). The note with it: HepG2 HNF4a transactivation reporter, mRNA readout. In short, it runs like this: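 Cells used were human HepG2, transiently carrying GAL4-UAS reporter units read out against exogenous NR-GAL4 chimeras. Reporter transcript levels after 24 h dosing were quantified by fluorescent RT-PCR and capillary electrophoresis.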
Sequence of Hepatocyte nuclear factor 4-alpha (Homo sapiens) (P41235 whole entry, looked up, the tested form may be a part): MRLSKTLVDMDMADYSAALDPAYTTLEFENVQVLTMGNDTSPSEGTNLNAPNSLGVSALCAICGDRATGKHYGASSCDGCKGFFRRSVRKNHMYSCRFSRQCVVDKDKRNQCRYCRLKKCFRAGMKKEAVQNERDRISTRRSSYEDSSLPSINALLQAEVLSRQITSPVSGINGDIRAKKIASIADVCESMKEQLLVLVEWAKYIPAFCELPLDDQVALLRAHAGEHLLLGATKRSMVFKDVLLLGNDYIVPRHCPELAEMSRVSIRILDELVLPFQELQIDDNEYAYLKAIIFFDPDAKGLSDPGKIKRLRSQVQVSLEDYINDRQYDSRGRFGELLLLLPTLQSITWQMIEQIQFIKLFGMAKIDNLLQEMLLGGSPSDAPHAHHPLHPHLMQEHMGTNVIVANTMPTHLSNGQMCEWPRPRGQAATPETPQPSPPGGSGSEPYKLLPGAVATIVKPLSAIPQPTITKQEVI

Experiment [6] has as its target Transcriptional activator Myb (Homo sapiens) (UniProt P10242). The experiment can be described thus: ATG_Myb_CIS: Attagene CIS-FACTORIAL HepG2 Assay for human Myeloblastosis (Myb) Proto-Oncogene Transcription Factor (AID 2282986). To be noted: HepG2 Attagene CIS-FACTORIAL Myb reporter transcription; actives raise or lower the signal. The method, boiled down: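 Steps: transfect HepG2 with cis-regulated reporter units; dose with chemical for 24 h; isolate RNA, reverse-transcribe, PCR-amplify and FAM-label reporter sequences; digest with HpaI; resolve by capillary electrophoresis. Activity fitted in both directions relative to DMSO.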

The target in experiment [7] is Nuclear respiratory factor 1 (Homo sapiens) (UniProt Q16656). As to the kind of experiment: ATG_NRF1_CIS: Attagene CIS-FACTORIAL HepG2 Assay for human Nuclear Respiratory Factor 1 (NRF1) Orphan Gene (AID 2282987). To be noted: HepG2 NRF1 cis-element reporter, Attagene multiplex; actives raise or lower the signal. In short, it runs like this: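 Fluorescence intensity of labelled reporter cDNA fragments, resolved by capillary electrophoresis, served as readout for NRF1 cis-element activity. Transiently transfected HepG2 cells were dosed for 24 hours; activity in either direction was fitted against DMSO negative control.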
Sequence of Nuclear respiratory factor 1 (Homo sapiens) (Q16656 whole entry, looked up, the tested form may be a part): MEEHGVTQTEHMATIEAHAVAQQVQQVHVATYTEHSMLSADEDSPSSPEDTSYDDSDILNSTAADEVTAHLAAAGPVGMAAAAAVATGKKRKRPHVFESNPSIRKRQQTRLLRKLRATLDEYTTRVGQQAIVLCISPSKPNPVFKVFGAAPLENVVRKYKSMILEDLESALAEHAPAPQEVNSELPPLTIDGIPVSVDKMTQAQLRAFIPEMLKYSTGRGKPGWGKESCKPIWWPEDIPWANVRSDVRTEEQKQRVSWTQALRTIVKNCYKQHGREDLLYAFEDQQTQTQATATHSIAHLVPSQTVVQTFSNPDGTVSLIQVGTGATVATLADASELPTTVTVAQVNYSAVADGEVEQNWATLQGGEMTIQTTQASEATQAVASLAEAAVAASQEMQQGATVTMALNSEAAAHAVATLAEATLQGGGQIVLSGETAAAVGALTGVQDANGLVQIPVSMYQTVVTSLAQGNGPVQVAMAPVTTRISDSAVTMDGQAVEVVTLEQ

Experiment [8] can be described thus: ATG_NFI_CIS: Attagene CIS-FACTORIAL HepG2 Assay for human Nuclear Factor I (NFI) (AID 2282989). To be noted: HepG2 cis-regulatory reporter, NFI response element transcription; actives raise or lower the signal. In short, it runs like this:
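After transient transfection of HepG2 with cis-promoter reporter constructs and 24 h dosing, RNA is reverse-transcribed, amplified, 6-FAM end-labelled and HpaI-digested before capillary analysis. Bidirectional curve fitting against DMSO.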

The nature of experiment [9]: ATG_VDRE_CIS: Attagene CIS-FACTORIAL HepG2 Assay for human Vitamin D Receptor Element (VDRE) (AID 2282968). The note with it: HepG2 VDRE cis-reporter transcription, actives raise or lower the signal. In short, it runs like this:
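RT-PCR/CE readout of reporter mRNA; HepG2, transient transfection, 24 h dosing; DMSO baseline; bidirectional analysis.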

For experiment [10], the target named is Steroid hormone receptor ERR1 (Homo sapiens) (UniProt P11474). The experiment can be described thus: ATG_ERRa_TRANS: Attagene TRANS-FACTORIAL HepG2 Assay for human Estrogen-Related Receptor alpha (ERRa) (AID 2282971; active means hit-call score of the fitted dose curve at least 0.9, where 1 is the maximum). To be noted: HepG2 Attagene TRANS reporter, ERRa transactivation. The method, boiled down:
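Transfected HepG2, 24 h dosing, ERRa-Gal4 chimera driving GAL4-UAS reporter. Readout: reporter mRNA via RT-PCR plus capillary electrophoresis (fluorescence). Positive direction vs DMSO control.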

Experiment [11] in a line: ATG_GAL4_TRANS: Attagene TRANS-FACTORIAL HepG2 Assay for GAL4 (Internal Marker) (AID 2282976; active means hit-call score of the fitted dose curve at least 0.9, where 1 is the maximum). The note with it: HepG2 Attagene TRANS GAL4 internal marker reporter. In short, it runs like this: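 RT-PCR/capillary electrophoresis readout of reporter mRNA. HepG2, transient MRTU transfection (GAL4-UAS reporters), 24 h compound exposure. Background-control endpoint, positive direction vs DMSO baseline.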

Experiment [12] can be described thus: ATG_M_06_TRANS: Attagene TRANS-FACTORIAL HepG2 Assay for M06 Transcription Factor (Internal Marker) (AID 2282983; active means hit-call score of the fitted dose curve at least 0.9, where 1 is the maximum). The note with it: HepG2 Attagene TRANS M06 internal marker reporter. The method, boiled down: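 After a 24 h chemical treatment of transfected HepG2, RNA underwent DNase I treatment, reverse transcription and reporter-specific PCR; labelled, HpaI-digested products were sized by capillary electrophoresis. Signal increase relative to DMSO defined activity.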

Experiment [13] is described as follows: ATG_M_32_TRANS: Attagene TRANS-FACTORIAL HepG2 Assay for M32 Transcription Factor (Internal Marker) (AID 2282984; active means hit-call score of the fitted dose curve at least 0.9, where 1 is the maximum). To be noted: HepG2 Attagene TRANS M32 internal marker reporter. The method, boiled down: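 Human hepatoma HepG2, transient MRTU transfection, 24 h treatment. RNA → RT-PCR → fluorescent primer extension → HpaI digest (2 h, 37 C) → CE. Positive-direction fit vs DMSO.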

For experiment [14], the target named is Nuclear receptor subfamily 4 group A member 2 (Homo sapiens) (UniProt P43354). As to the kind of experiment: ATG_NURR1_TRANS: Attagene TRANS-FACTORIAL HepG2 Assay for human Nuclear Receptor Related Protein 1 (NURR1) (AID 2282985; active means hit-call score of the fitted dose curve at least 0.9, where 1 is the maximum). The note with it: HepG2 Attagene TRANS reporter, mRNA readout. In short, it runs like this:
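After 24 h chemical dosing, total RNA from transiently transfected HepG2 cells was reverse-transcribed and reporter cDNA PCR-amplified, FAM-labelled and analysed by capillary electrophoresis. Activity fitted in positive direction, DMSO as negative control.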

Experiment [15] deals with Estrogen-related receptor gamma (Homo sapiens) (UniProt P62508). As to the kind of experiment: ATG_ERRg_TRANS: Attagene TRANS-FACTORIAL HepG2 Assay for human Estrogen-Related Receptor gamma (ERRg) (AID 2282977; active means hit-call score of the fitted dose curve at least 0.9, where 1 is the maximum;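 further: hits increase reporter signal over DMSO so potencies reflect activators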). To be noted: HepG2 Attagene TRANS reporter, ERRg transactivation. The method, boiled down: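 Transfect HepG2 with multiple GAL4-UAS reporter transcription units; dose chemicals 24 h; isolate RNA, reverse-transcribe with oligo(dT), PCR-amplify, label with 6-FAM, digest with HpaI; size fragments by capillary electrophoresis. DMSO serves as negative control.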

For experiment [16], the target named is Glucocorticoid receptor (Homo sapiens) (UniProt P04150). The experiment can be described thus: ATG_GR_TRANS: Attagene TRANS-FACTORIAL HepG2 Assay for human Glucocorticoid Receptor (GR) (AID 2282978; active means hit-call score of the fitted dose curve at least 0.9, where 1 is the maximum;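 further: activators score as hits since higher reporter transcript over DMSO is fitted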). The note with it: HepG2 Attagene TRANS GR reporter, mRNA transcription. The method, boiled down: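 In this trans-factorial format, exogenous NR-GAL4 chimeric proteins in transfected HepG2 cells regulate GAL4-UAS reporter transcription. After 24 h treatment, reporter mRNA induction relative to DMSO is read by RT-PCR and capillary electrophoresis.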
Sequence of Glucocorticoid receptor (Homo sapiens) (P04150 whole entry, looked up, the tested form may be a part): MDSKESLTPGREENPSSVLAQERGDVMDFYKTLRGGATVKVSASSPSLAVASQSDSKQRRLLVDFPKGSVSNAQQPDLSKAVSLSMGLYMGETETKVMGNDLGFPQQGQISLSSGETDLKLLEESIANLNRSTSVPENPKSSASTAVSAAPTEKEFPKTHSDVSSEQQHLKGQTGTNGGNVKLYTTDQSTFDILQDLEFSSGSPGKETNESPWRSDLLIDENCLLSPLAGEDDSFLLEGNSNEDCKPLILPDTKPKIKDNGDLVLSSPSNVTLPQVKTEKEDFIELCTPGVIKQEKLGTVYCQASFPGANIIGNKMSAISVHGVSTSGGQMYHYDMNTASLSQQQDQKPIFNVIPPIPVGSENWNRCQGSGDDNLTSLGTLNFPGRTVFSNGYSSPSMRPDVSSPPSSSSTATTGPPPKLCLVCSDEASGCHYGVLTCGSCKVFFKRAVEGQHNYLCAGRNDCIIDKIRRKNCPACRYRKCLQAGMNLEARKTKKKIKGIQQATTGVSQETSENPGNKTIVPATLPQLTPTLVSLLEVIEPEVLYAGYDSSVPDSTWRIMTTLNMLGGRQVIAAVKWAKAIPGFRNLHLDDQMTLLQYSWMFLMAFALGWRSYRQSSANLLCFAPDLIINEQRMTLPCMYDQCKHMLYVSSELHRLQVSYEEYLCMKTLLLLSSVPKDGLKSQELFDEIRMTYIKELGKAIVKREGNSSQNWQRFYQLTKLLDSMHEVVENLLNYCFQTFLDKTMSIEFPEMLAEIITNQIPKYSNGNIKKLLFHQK

Experiment [17] deals with Oxysterols receptor LXR-beta (Homo sapiens) (UniProt P55055). The experiment can be described thus: ATG_LXRb_TRANS: Attagene TRANS-FACTORIAL HepG2 Assay for human Liver X Receptor beta (LXRb) (AID 2282981; active means hit-call score of the fitted dose curve at least 0.9, where 1 is the maximum). To be noted: HepG2 Attagene TRANS GAL4-LXRb reporter, mRNA. In short, it runs like this: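 In this TRANS format, exogenous chimeric NR-Gal4 protein activity, not endogenous factors, drives reporter expression in transfected human HepG2 cells. Exposure lasted 24 h; reporter mRNA was read by fluorescent capillary electrophoresis.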
Sequence of Oxysterols receptor LXR-beta (Homo sapiens) (P55055 whole entry, looked up, the tested form may be a part): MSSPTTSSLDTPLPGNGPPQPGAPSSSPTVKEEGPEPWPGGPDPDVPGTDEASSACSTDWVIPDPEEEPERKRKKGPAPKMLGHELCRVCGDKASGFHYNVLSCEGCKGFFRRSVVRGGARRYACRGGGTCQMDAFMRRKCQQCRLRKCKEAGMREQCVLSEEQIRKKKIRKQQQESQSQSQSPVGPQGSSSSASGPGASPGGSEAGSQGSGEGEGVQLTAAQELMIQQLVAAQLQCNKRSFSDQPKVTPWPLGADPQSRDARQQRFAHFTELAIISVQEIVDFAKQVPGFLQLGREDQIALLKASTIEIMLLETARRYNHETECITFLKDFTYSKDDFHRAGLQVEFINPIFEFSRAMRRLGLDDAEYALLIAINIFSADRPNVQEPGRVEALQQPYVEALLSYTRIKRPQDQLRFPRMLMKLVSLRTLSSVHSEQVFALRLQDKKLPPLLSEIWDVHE

Experiment [18] has as its target Estrogen receptor (Homo sapiens) (UniProt P03372). The experiment can be described thus: ATG_ERa_TRANS: Attagene TRANS-FACTORIAL HepG2 Assay for human Estrogen Receptor alpha (ERa) (AID 2282970; active means hit-call score of the fitted dose curve at least 0.9, where 1 is the maximum). The note with it: HepG2 Attagene TRANS ERa GAL4 reporter, mRNA. The method, boiled down:
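After 24 h of compound treatment, RNA from HepG2 cells bearing transfected GAL4-UAS reporter constructs is converted to cDNA, amplified and fluorescently labelled. Capillary electrophoresis resolves the ERa-linked reporter; DMSO serves as negative control.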

Experiment [19] deals with Bile acid receptor (Homo sapiens) (UniProt Q96RI1). As to the kind of experiment: ATG_FXR_TRANS: Attagene TRANS-FACTORIAL HepG2 Assay for Farnesoid X Receptor (FXR) (AID 2282979; active means hit-call score of the fitted dose curve at least 0.9, where 1 is the maximum;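 further: hits raise reporter mRNA above DMSO so AC50 marks FXR activation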). To be noted: HepG2 Attagene TRANS FXR-GAL4 reporter transcription. The method, boiled down: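 Read-out: fluorescent reporter transcripts quantified by capillary electrophoresis after RT-PCR of total RNA. Source cells were HepG2 transiently carrying chimeric NR-GAL4 plus GAL4-UAS reporter units, dosed 24 h. Activity fitted upward relative to DMSO baseline.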

Each structure is given as a SMILES string. Where “and” joins values, the source holds several entries; their conditions need not be identical. Equal values may be shown once. Results filed as inconclusive are left out. Where a structure was tested more than once in an assay, its records may differ in their call. Calls of active or inactive are those of the source. How the source made its calls, unless noted: active means hit-call score of the fitted dose curve at least 0.9, where 1 is the maximum; inactive means score below 0.9.

Sequence of Estrogen receptor (Homo sapiens) (P03372 whole entry, looked up, the tested form may be a part): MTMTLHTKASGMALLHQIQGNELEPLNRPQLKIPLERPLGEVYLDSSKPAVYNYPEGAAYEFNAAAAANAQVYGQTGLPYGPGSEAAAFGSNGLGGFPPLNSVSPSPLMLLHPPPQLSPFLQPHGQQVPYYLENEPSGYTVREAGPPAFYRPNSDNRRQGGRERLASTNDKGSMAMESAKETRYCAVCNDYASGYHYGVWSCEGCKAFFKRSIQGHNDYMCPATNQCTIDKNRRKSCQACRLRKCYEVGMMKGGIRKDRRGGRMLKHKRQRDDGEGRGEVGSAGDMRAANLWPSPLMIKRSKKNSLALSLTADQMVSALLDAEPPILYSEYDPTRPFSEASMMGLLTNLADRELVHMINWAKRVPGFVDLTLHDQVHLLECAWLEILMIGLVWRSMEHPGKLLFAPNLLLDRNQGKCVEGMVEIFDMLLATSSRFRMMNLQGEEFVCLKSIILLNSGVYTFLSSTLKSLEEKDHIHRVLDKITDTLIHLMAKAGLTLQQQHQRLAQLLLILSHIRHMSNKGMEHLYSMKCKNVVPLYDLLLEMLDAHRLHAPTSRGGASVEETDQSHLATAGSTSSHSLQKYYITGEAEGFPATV
Sequence of Transcriptional activator Myb (Homo sapiens) (P10242 whole entry, looked up): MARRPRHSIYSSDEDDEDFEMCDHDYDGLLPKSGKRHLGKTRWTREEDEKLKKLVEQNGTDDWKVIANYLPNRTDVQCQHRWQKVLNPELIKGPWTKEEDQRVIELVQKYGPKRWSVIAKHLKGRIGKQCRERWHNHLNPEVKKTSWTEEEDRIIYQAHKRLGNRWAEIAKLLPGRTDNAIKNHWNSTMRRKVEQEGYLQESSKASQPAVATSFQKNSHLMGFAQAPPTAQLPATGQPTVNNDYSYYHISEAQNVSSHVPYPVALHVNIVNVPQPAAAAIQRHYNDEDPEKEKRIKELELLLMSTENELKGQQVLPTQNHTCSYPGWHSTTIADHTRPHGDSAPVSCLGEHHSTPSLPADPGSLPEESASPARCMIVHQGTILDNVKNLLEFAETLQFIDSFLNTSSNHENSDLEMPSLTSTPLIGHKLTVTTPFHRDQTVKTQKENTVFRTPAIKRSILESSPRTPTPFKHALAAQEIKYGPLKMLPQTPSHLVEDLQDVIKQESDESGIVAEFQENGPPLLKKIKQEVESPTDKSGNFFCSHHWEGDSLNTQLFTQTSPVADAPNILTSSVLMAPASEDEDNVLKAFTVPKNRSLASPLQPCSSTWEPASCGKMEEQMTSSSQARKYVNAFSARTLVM
Sequence of Nuclear receptor subfamily 4 group A member 2 (Homo sapiens) (P43354 whole entry, looked up): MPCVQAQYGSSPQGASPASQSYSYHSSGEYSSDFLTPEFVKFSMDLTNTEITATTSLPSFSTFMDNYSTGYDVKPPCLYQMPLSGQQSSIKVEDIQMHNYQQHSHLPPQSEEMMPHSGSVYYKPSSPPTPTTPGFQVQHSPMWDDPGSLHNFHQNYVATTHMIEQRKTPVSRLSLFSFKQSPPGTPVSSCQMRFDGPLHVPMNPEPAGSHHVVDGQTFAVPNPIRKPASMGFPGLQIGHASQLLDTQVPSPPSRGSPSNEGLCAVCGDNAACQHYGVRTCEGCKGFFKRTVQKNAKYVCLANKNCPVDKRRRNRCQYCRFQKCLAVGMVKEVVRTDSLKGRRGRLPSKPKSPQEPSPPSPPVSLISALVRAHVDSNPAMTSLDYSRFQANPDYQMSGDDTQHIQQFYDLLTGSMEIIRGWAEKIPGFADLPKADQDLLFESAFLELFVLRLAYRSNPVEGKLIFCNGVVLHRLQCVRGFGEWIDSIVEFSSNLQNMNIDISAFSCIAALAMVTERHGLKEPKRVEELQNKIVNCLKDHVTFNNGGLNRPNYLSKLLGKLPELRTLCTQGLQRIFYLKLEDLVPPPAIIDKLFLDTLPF
Sequence of Steroid hormone receptor ERR1 (Homo sapiens) (P11474 whole entry, looked up, the tested form may be a part): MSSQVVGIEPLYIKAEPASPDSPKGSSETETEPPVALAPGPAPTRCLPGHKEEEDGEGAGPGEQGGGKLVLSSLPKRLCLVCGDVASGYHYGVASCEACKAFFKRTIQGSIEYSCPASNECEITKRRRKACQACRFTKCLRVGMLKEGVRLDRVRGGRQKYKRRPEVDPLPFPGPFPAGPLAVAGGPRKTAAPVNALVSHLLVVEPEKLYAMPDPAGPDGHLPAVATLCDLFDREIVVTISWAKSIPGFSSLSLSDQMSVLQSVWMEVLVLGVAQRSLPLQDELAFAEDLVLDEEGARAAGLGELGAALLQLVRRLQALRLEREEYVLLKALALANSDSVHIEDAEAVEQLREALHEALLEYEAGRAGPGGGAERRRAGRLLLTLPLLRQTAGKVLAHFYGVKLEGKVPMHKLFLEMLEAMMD

In the case of `O=C(Nc1ccc([N+](=O)[O-])cc1Cl)c1cc(Cl)ccc1O`, the compound was called inactive in experiment [1], in [3], in experiment [4], in [5], in experiment [6] and in [7]. In experiment [8], the compound was called inactive. The half-maximal activity concentration (AC50) in [2] is 0.493 µM (active).

With `CC(=O)[C@H]1CC[C@H]2[C@@H]3CCC4=CC(=O)CC[C@]4(C)[C@H]3CC[C@]12C`, the compound was classed as inactive in [1], in experiment [10], in experiment [2], in experiment [3], in experiment [11] and in [12]. The call in experiment [13], in [14], in experiment [6], in experiment [7] and in experiment [8] was inactive. The half-maximal activity concentration (AC50) is 26.5 µM (active) [middle of 4 runs] in [9], 158 µM (active) in experiment [11] and 125 µM (active) in [13].

For `CCOC(=O)C(C)Oc1ccc(Oc2nc3ccc(Cl)cc3o2)cc1` (stereo unspecified), the compound was called inactive in [1], in experiment [9], in experiment [2], in experiment [3], in [15] and in experiment [16]. The compound was called inactive in [17], in [5], in experiment [14], in experiment [6], in experiment [7] and in [8].

`CCOC(=O)COc1cc(-n2ncc(C(F)(F)F)c(C)c2=O)c(F)cc1Cl`: the call in [1], in experiment [9], in experiment [18], in experiment [2], in [3] and in [17] was inactive. The result in experiment [12], in [6], in [7] and in experiment [8] was inactive.

Take `CCCCCCC(C)OC(=O)COc1nc(F)c(Cl)c(N)c1Cl` (stereo unspecified): the call in experiment [1], in [9], in experiment [10], in experiment [2], in [5] and in [12] was inactive. The result in experiment [14], in [6], in experiment [7] and in experiment [8] was inactive.

In the case of `COC(=O)c1ccc(CNS(C)(=O)=O)cc1S(=O)(=O)NC(=O)Nc1nc(OC)cc(OC)n1`, the compound was classed as inactive in experiment [1], in [9], in experiment [18], in [2], in experiment [15] and in experiment [16]. The result in experiment [5], in experiment [12], in experiment [6], in [7] and in experiment [8] was inactive.

For `COC(=O)c1ccc(I)cc1S(=O)(=O)NC(=O)Nc1nc(C)nc(OC)n1`, the result in [1], in experiment [9], in experiment [2], in experiment [17], in [5] and in experiment [12] was inactive. The result in experiment [6], in [7] and in [8] was inactive.

Consider `C[C@]12C[C@H](O)[C@H]3[C@@H](CCC4=CC(=O)CC[C@@]43C)[C@@H]1CC[C@@H]2C(=O)CO`, for which the compound was classed as inactive in experiment [1], in experiment [18], in experiment [2], in experiment [3], in experiment [19] and in experiment [12]. The result in experiment [13], in experiment [14], in [6], in experiment [7] and in [8] was inactive. Further, the AC50 in [18] was 100 µM (active) and 49.6 µM (active); in experiment [16], 129 nM (active) [middle of 4 runs].

In the case of `COC(=O)c1ccccc1C(=O)O`, the compound was classed as inactive in experiment [1], in [9], in experiment [2], in experiment [3], in [12] and in experiment [14]. Moreover, the compound was classed as inactive in experiment [6], in experiment [7] and in [8].
